Consider 7 compounds from PubChem BioAssay (NCATS).

Values joined by “and” are separate entries in the source; they are usually repeats but may differ in a detail not shown here. Equal values may be shown once. Values without a mark were called inactive. Inconclusive results are not listed. Active and inactive are the calls of the source. Unless noted, the call rests on the fitted dose curve; in most records, active means well fitted curve in the direction sought with a large enough effect; inconclusive means small, poorly fitted or top-dose-only effect, or another doubt; inactive means no such curve, though single readings can be large; an effect the other way counts as inactive or inconclusive.

The test system of experiment [1] is CASKI. The experiment in a line: Primary qHTS to identify gynecologic anti-cancer compounds using libraries of approved drugs and bioactive compounds (AID 1345084). Further: on the % scale 0 is the no-effect control and ±100 the full control effect; nearly all actives have a fitted effect of over 55% in size. As to conditions: Gynecologic cancer cell panel viability, ATPlite luminescence, 48 h; series mostly up to 57.5 µM. A digest of the protocol: (§1)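 In this quantitative HTS, cell killing is estimated from loss of ATP-dependent luciferase light. Cells see five compound concentrations over a 48 h exposure.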
A general note: Quantitative high-throughput screening tests each substance at several concentrations.

Experiment [2] deals with Es-2. The description is as above. As to conditions: Gynecologic cancer cell panel viability, ATPlite luminescence, 48 h; series mostly up to 57.5 µM. A digest of the protocol:
as §1
(In general: Cellular ATP, detected with luciferase, serves as a proxy for viable cell number.)

Experiment [3] concerns HeLa. The description is as above. The settings on record: Gynecologic cancer cell panel viability, ATPlite luminescence, 48 h; series mostly up to 57.5 µM. The method in brief: as §1
Experiment [4] relates to Hek293T. Described as above. The settings on record: Gynecologic cancer cell panel viability, ATPlite luminescence, 48 h, control line for the selectivity index; series mostly up to 57.5 µM. The method in brief: as §1
In experiment [5] the test system is JEG-3. The experiment is described as above. The settings on record: Gynecologic cancer cell panel viability, ATPlite luminescence, 48 h; series mostly up to 57.5 µM. The method in brief:
as §1

The test system of experiment [6] is OV90. The description is as above. As to conditions: Gynecologic cancer cell panel viability, ATPlite luminescence, 48 h; series mostly up to 57.5 µM. A digest of the protocol:
as §1

Experiment [7] deals with PA-1. The description is as above. The settings on record: Gynecologic cancer cell panel viability, ATPlite luminescence, 48 h; series mostly up to 57.5 µM. A digest of the protocol: as §1
For experiment [8], the system named is SKOV3. The description is as above. The settings on record: Gynecologic cancer cell panel viability, ATPlite luminescence, 48 h; series mostly up to 57.5 µM. A digest of the protocol: as §1
Experiment [9] relates to Tov-21-G. Described as above. As to conditions: Gynecologic cancer cell panel viability, ATPlite luminescence, 48 h; series mostly up to 57.5 µM. A digest of the protocol:
as §1

In experiment [10] the test system is Tov112D. The experiment is described as above. The settings on record: Gynecologic cancer cell panel viability, ATPlite luminescence, 48 h; series mostly up to 57.5 µM. The method in brief: as §1
Experiment [11] can be described thus: Drug repurposing screens with cells derived from glioblastoma tumor samples (AID 1345199). Further: nearly all actives have a fitted effect of over 40% in size. Further: potency means the concentration at half of the fitted maximal effect. On activity, negative = cell killing: on the % scale 0 is the no-effect control and ±100 the full control effect. The settings on record: GBM patient neurospheres viability, ATP luminescence, 48 h. A digest of the protocol:
(§2)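 Primary testing used CD133+ neurospheres from four GBM patients, seven concentrations, 48 h exposure and ATP-based viability; confirmation added three slower-growing patient lines.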

Experiment [12] relates to C33A. The experiment in a line: Primary qHTS to identify gynecologic anti-cancer compounds using libraries of approved drugs and bioactive compounds (AID 1345084). Further: on the % scale 0 is the no-effect control and ±100 the full control effect; nearly all actives have a fitted effect of over 55% in size. As to conditions: Gynecologic cancer cell panel viability, ATPlite luminescence, 48 h; series mostly up to 57.5 µM. A digest of the protocol: as §1
The target in experiment [13] is Nuclear receptor subfamily 1 group I member 2 (Rattus norvegicus) (UniProt Q9R1A7). The experiment in a line: qHTS assay for small molecule activators of the rat pregnane X receptor (rPXR) signaling pathway (AID 651751; call rule not given here; further: 0% is about no effect). The settings on record: rPXR reporter cells, luciferase (One-Glo), 24 h.
Experiment [14] can be described thus: qHTS assay for small molecule activators of the human pregnane X receptor (PXR) signaling pathway (AID 720659; call rule not given here; further: 0% is about no effect).
Experiment [15] concerns astro. The experiment in a line: Drug repurposing screens with cells derived from glioblastoma tumor samples (AID 1345199). Further: nearly all actives have a fitted effect of over 40% in size. Further: potency means the concentration at half of the fitted maximal effect. On activity, negative = cell killing: on the % scale 0 is the no-effect control and ±100 the full control effect. The settings on record: viability, ATP luminescence, 48 h; series mostly up to 45.9 µM. The method in brief:
as §2

Experiment [16] relates to CAOV3. The experiment in a line: Primary qHTS to identify gynecologic anti-cancer compounds using libraries of approved drugs and bioactive compounds (AID 1345084). Further: on the % scale 0 is the no-effect control and ±100 the full control effect; nearly all actives have a fitted effect of over 55% in size. As to conditions: Gynecologic cancer cell panel viability, ATPlite luminescence, 48 h; series mostly up to 57.5 µM. The method in brief: as §1
Where [17] appears, read: at 45.9 µM (top of the series), tumour line B.
The mark [18] stands for this setting: at 45.9 µM (top of the series), tumour line D.
The mark [19] stands for this setting: at 46 µM (top of the series), tumour line A.
The mark [20] stands for this setting: at 46.1 µM (top of the series), tumour line C.

Sequence of Nuclear receptor subfamily 1 group I member 2 (Rattus norvegicus) (Q9R1A7 whole entry, looked up): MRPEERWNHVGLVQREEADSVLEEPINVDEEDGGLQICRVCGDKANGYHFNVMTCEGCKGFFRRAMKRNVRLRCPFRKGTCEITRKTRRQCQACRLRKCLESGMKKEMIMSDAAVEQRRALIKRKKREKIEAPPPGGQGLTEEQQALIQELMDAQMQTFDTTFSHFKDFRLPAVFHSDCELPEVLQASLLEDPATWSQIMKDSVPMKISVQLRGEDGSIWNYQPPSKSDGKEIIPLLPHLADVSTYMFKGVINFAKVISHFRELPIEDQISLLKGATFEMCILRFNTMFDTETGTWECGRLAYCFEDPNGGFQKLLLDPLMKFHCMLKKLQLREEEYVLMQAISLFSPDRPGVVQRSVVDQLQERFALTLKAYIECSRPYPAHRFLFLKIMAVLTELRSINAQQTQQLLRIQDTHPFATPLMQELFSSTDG

`CC1(C)S[C@@H]2[C@H](NC(=O)[C@H](N)c3ccc(O)cc3)C(=O)N2[C@H]1C(=O)O`: the Potency result in experiment [1], in [2], in [3], in experiment [4], in experiment [5] and in experiment [6] was “inactive” throughout. Also, the Potency result in [7], in experiment [8], in experiment [9] and in experiment [10] was “inactive” each time. Also, the activity, negative = cell killing was 2.03% in experiment [11] (setting [17]), 3.17% in experiment [11] (setting [18]), -16.6% in experiment [11] (setting [19]) and -0.658% in [11] (setting [20]).
Regarding `S=c1[nH]c2ccccc2s1`, the Potency result in experiment [12], in experiment [1], in experiment [2], in [3], in experiment [4] and in experiment [5] was “inactive” in each case. Besides, the Potency entry in experiment [6], in [7], in experiment [9] and in experiment [10] was “inactive” throughout. Besides, the activity, negative = cell killing in experiment [11] (setting [17]) is -16.2%; in [11] (setting [20]) it was -8.66%. In addition, in experiment [11] (tumour line A), the Potency was 39.8 µM (active). For the same compound, in experiment [13], the max response was 4.63% and 1.9%. For the same compound, in [14], the outcome was inactive.
As for `Cc1onc(-c2c(F)cccc2Cl)c1C(=O)N[C@@H]1C(=O)N2[C@@H]1SC(C)(C)[C@@H]2C(=O)O`, the Potency entry in experiment [1], in experiment [2], in experiment [3], in experiment [4], in experiment [5] and in [6] was “inactive” each time. The Potency result in [7], in experiment [8], in experiment [9] and in [10] was “inactive” each time. The activity, negative = cell killing is -10.7% and -14.2% in experiment [11] (setting [17]); 14.3% and -22.2% in experiment [11] (setting [18]); -14.1% and -18% in experiment [11] (setting [19]); 9.01% and 7.31% in experiment [11] (setting [20]).
For `O=c1[nH]c2ccccc2n1CCCN1CCN(C(c2ccccc2)c2ccccc2)CC1`, the Potency result in [12], in experiment [3], in experiment [5], in experiment [10] and in experiment [15] was “inactive” each time.
Regarding `O=C(Nc1ccc2c(c1)CCN(Cc1ncn[nH]1)C2)c1ccccc1-c1ccc(C(F)(F)F)cc1`, the Potency result in experiment [1], in experiment [2], in experiment [3], in [4], in [5] and in experiment [6] was “inactive” throughout. The Potency entry in experiment [7], in [9] and in experiment [10] was “inactive” throughout.
In the case of `O=[N+]([O-])c1ccc(CNc2nc(NCc3cccc(C(F)(F)F)c3)nc3nc[nH]c23)cc1`, the Potency entry in [12], in [16], in [1], in [2], in experiment [3] and in [4] was “inactive” throughout. The Potency entry in [5], in [7], in experiment [8], in [9] and in experiment [10] was “inactive” in each case.
With `CN1[C@@H]2CC[C@H]1CC(OC(=O)C(CO)c1ccccc1)C2` (stereo partly drawn), the Potency result in experiment [12], in [1], in experiment [2], in experiment [3], in experiment [4] and in experiment [5] was “inactive” throughout. Moreover, the Potency result in experiment [6], in [7], in experiment [8], in experiment [9] and in experiment [10] was “inactive” in each case. The activity, negative = cell killing in [11] (setting [17]) was -12.1% and -3.29%; in experiment [11] (setting [18]), -9.67% and -14.2%; in experiment [11] (setting [20]), 4.75% and 11.7%. The result in experiment [14] was inactive.
